For three sequences, binding signal results are on record in article PMC8384837, “Expanding the binding specificity for RNA recognition by a PUF domain”.

The target of this test is PUM1 PUF domain R5-RHG (Homo sapiens, UniProt Q14671 828-1176, C1007R;R1008H;Q1011G). Briefly: yeast three-hybrid, YBZ-1, SC-Leu-His + 0.5 mM 3-AT, 4 days. The conditions noted are these: tags: N-Gal4 AD-HA kept; label: inside an RPR1-promoter hybrid RNA with tandem MS2 sites; ssRNA. In outline:
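Matching RNA elements and Pumilio-1 PUF domain libraries, randomized at the three base-contacting residues of every repeat, were co-expressed from a centromeric plasmid in strain YBZ-1 (LexA–MS2 coat fusion, HIS3 reporter). The repeat regions were PCR-amplified and Illumina-sequenced from cells grown four days on SC-Leu (input) or SC-Leu-His + 0.5 mM 3-AT (selection). The interaction score is the log change in variant frequency from input to selection. It is computed in log2, with a pseudocount of 1 for absent variants.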
As to “GGCUAGAACUAGUGGAUCCCCCGGCGCCCGGCGGCUCGAGCCCGGGUAAGUGUCAAUAGUCUGCAUGCCGCCGGGCGCCAUGCCUGCAGGUCGACUCUAGAAAACAUG”, the binding signal is 5.64 log2 enrichment (interaction score).
Next, “GGCUAGAACUAGUGGAUCCCCCGGCGCCCGGCGGCUCGAGCCCGGGUAAGUGUUAAUAGUCUGCAUGCCGCCGGGCGCCAUGCCUGCAGGUCGACUCUAGAAAACAUG”: 5.88 log2 enrichment (interaction score).
With “GGCUAGAACUAGUGGAUCCCCCGGCGCCCGGCGGCUCGAGCCCGGGUAAGUGUAAAUAGUCUGCAUGCCGCCGGGCGCCAUGCCUGCAGGUCGACUCUAGAAAACAUG”, the binding signal is 2.92 log2 enrichment (interaction score).
